# JMJD2A Tudor: inhibitors of human JMJD2A Tudor domain; AID 504339; 390,000 tested, 4.4% active; AlphaScreen JMJD2A-Tudor / H3K4me3 peptide binding; Potency, µM (highest dose often 114 µM), inactives show at the highest dose activity change, negative = inhibition, usual class: inhibitors; note: potency is the fitted concentration of half-maximal effect; % is set by controls: 0 for no effect and ±100 for the full control effect; nearly all actives have a fitted effect of over 50% in size
# BAZ2B block: inhibitors of human BAZ2B bromodomain; Q9UIF8; AlphaScreen BAZ2B-H3K14Ac peptide displacement; Potency, µM (titrated, usually from 114 µM), for the others: top-dose activity change, negative = inhibition, usual class: inhibitors; 360,000 tested, 4.4% active; AID 504333; note: potency is the fitted concentration of half-maximal effect; % is set by controls: 0 for no effect and ±100 for the full control effect; nearly all actives have a fitted effect of over 60% in size
# Target sequence (Q9UIF8 whole entry, looked up): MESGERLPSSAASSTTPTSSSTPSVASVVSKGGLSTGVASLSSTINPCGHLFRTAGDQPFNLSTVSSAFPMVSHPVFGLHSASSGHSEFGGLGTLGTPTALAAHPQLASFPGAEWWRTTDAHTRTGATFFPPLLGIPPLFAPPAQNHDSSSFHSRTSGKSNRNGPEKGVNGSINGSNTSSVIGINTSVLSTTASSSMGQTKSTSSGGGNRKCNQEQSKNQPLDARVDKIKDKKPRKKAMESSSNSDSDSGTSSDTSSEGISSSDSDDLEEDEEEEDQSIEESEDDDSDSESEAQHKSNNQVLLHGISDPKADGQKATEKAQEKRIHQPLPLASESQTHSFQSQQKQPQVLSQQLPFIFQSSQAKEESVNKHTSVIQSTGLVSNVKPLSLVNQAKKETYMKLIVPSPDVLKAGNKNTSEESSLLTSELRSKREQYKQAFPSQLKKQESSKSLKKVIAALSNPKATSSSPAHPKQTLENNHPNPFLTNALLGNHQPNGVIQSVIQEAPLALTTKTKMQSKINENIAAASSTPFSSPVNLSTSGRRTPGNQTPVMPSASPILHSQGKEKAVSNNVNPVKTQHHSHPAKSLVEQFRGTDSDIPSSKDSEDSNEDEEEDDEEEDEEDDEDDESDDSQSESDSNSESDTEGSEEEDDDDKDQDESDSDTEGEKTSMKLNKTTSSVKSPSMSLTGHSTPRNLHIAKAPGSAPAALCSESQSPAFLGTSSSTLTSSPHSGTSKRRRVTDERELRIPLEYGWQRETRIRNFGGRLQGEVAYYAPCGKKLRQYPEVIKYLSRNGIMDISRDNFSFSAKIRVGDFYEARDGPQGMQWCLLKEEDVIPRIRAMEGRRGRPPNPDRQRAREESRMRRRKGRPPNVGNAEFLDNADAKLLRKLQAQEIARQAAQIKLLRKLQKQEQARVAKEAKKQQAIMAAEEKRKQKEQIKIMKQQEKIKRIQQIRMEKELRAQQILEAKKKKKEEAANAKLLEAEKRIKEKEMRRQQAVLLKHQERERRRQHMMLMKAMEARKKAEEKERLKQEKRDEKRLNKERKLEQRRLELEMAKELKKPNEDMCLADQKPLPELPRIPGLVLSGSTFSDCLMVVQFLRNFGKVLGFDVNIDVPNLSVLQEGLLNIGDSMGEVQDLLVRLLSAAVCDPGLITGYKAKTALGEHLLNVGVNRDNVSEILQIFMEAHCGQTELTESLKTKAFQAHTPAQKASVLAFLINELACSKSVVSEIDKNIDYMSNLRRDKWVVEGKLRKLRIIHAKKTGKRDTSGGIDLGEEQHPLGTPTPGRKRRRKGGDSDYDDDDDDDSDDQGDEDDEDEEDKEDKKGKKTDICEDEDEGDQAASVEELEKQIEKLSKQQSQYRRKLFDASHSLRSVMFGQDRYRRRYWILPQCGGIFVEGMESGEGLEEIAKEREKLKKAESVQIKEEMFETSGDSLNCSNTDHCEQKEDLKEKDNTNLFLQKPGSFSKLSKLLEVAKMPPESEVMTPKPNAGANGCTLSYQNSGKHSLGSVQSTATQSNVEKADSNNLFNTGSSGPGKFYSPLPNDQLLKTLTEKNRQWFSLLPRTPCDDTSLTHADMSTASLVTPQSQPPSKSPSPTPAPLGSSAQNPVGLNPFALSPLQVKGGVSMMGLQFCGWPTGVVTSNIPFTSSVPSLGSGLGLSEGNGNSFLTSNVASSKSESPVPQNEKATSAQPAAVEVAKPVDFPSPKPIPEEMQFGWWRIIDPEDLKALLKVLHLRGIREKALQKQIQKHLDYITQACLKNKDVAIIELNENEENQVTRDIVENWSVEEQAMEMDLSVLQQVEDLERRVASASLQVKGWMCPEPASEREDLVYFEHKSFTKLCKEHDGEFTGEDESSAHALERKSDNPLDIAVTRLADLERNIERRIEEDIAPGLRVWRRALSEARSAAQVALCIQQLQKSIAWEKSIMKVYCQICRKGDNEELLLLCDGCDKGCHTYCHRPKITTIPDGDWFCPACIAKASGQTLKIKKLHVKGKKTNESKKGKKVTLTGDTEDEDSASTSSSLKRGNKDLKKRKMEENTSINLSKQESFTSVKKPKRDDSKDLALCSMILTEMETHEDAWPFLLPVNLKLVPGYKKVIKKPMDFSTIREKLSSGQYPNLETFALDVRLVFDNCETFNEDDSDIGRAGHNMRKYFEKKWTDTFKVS
#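 Multi-concentration screen (max 110 uM) measuring displacement of acetylated histone H3 peptide from BAZ2B by AlphaScreen, using 50 nM protein, 50 nM peptide and 10 ug/mL streptavidin donor plus Ni-chelate acceptor beads.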
# CtBP-E1A inh: blocks the CtBP interaction with E1A; AlphaScreen GST-E1A/His-CtBP binding, 1536-well; stronger effect = lower value; activity change, % (no concentration beside the values); 340,000 tested, 0.49% active; AID 651724; in the data active = activity change below about -65%; inconclusive = mostly about -30% to -63%; note: % is set by controls: 0 for no effect and ±100 for the full control effect
#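 In 5 uL wells, 23 nL compound meets equimolar GST-E1A and His-CtBP (5X stock 125 nM each) for 2 h, 37 °C. Beads (5X, 50 ug/mL) then 1 h, 37 °C, dark.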
# G9a inh: blocks human histone lysine methyltransferase G9a; Q96KQ7; G9a H3K9 monomethylation, AlphaScreen, 2 h; Potency, µM (titrated, usually from 102 µM), for inactives: at the top dose activity, negative = inhibition, usual class: inhibitors; 350,000 tested, 8.8% active; note: potency is the fitted concentration of half-maximal effect; % is set by controls: 0 for no effect and ±100 for the full control effect; nearly all actives have a fitted effect of over 75% in size
#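 Chemiluminescent proximity detection of H3K9 monomethylation, read after 10 min bead incubation in the dark. Reaction: 20 nM G9a, 500 nM biotin-H3K9 peptide, 20 uM SAM cofactor, 2 h, room temperature, following 15 min enzyme-compound preincubation.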
# Six1-Eya2 blk: inhibitors of human Six1/Eya2 interaction. Q15475+O00167. AlphaScreen GST-Six1/His-Eya2 binding, biochemical; stronger effect = lower value. activity change, % (no concentration beside the values). 360,000 tested, 0.56% active; in the data active = activity change below about -65%; inconclusive = mostly about -30% to -63%; note: % is set by controls: 0 for no effect and ±100 for the full control effect
#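 AlphaScreen with GST-Six1 and His-Eya2 (5X mix: 250 nM and 500 nM), glutathione donor and nickel acceptor beads; buffer 50 mM Tris pH 8.0, 300 mM NaCl, 1 mM TCEP; 1 h at 37 C in the dark.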
# HP1b chromo inh: blocks HP1-beta chromodomain binding to methylated histone tails; P83916; AlphaScreen HP1-beta / biotin-H3K9me3 peptide binding; Potency, µM (highest dose often 114 µM), for inactives: at the top dose activity change, negative = inhibition, hits mostly inhibitors; 390,000 tested, 0.56% active; note: potency is the fitted concentration of half-maximal effect; nearly all actives have a fitted effect of over 70% in size
#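 HP1-beta protein (50 nM final) preincubated 30 min at room temperature with biotinylated H3(1-18)K9me3 peptide (50 nM) in PBS pH 7.4, 0.01% Tween-20, then compound added for 30 min. AlphaScreen streptavidin donor/nickel chelate acceptor beads (10 ug/mL final), 30 min dark, luminescence read.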
# * marks the source's active call; other numbers are inactive results; ? = inconclusive; . = no result shown; [ ] = another dose, or the depositor's remark. Only some compounds are listed: those with a hit (about 10% of all), similar ones and a draw of the others. Unless noted, calls come from the whole dose curve; as a rule, active = well fitted inhibition curve with a large enough effect; inconclusive = small, poorly fitted or top-dose-only effect; inactive = no such curve, though single readings can be large or run the other way.
SMILES,JMJD2A Tudor,BAZ2B block,CtBP-E1A inh,G9a inh,Six1-Eya2 blk,HP1b chromo inh
CCCn1c(-c2ccc(F)cc2)n[nH]c1=S,5.6µM*,17%,-1,22µM*,1,15%
CCn1cc(C(=O)NCc2ccco2)c2cc(OC)c(OC)cc2c1=O,-17%,5%,-10,?,-6,17%
CCOC(=O)N1CCN(C(=O)c2cccc(F)c2)CC1,-4%,-12%,2,3%,5,49%
Cc1ccc(C(C2=C(O)CC(C)(C)CC2=O)C2C(=O)CC(C)(C)CC2=O)o1 (stereo not drawn),-8%,-31%,8,25µM*,-1,61%
CS(=O)(=O)N(CC(=O)NCc1ccco1)c1ccc(OCc2ccccc2)cc1,?,71µM*,-1,.,-1,?
CC(=NNC(=S)N1CCCC1)c1ccccn1,.,.,-20,.,?,.
O=C(Nc1ccc2ncccc2c1)c1ccccc1Cl,-4%,-20%,.,10µM*,11,20%
O=C(CSc1nccn1Cc1ccco1)Nc1ccc(OC(F)(F)F)cc1,?,?,.,-44%[59 µM],.,-1%[57 µM]
CC(=O)NCCC(=O)Nc1cc(S(=O)(=O)Nc2ccc(Cl)cc2)ccc1N1CCCC1,?,-10%,0,22µM*,7,-13%
COc1cc(/C=C2/C(=O)NN(c3ccc(Cl)cc3)C2=O)cc(OC)c1O,50µM*,35µM*,.,?,-2,?
CCOc1cnc(-c2ccc(Cl)cc2)o1,9%,-20%,3,?,-2,13%
Cc1ccc(C#N)c(SCc2ccccc2F)n1,208%,141%,4,.,31,264%
O=[N+]([O-])c1ccc(CSc2nnc(Cc3ccccc3)n2-c2ccc(F)cc2)cc1,-34%,?,6,-13%[59 µM],-12,3%
CCCCN(C(=O)CSc1nnc(-c2ccc(OC)cc2)n1C(C)C)c1c(N)n(Cc2ccccc2)c(=O)[nH]c1=O,-14%,-28%,.,10µM*,-1,32%
CCc1ccc(NC(=O)Cn2c(=O)n(CCCCC(=O)NCCc3ccccc3)c(=O)c3ccccc32)cc1,-10%,3%,.,-6%[59 µM],.,11%
CCC(=O)c1c[nH]c(C(=O)NCc2ccccc2OC)c1,-11%,79µM*,7,0%,-5,38%
O=C(O)c1cccc(Sc2ccc(Br)cc2C(=O)O)c1,-16%,-10%,-11,5%[2.33 µM],2,29%
CC(C)OC(=O)CC1C(=O)NCCN1C(=S)NC(=O)CCc1ccccc1 (stereo not drawn),-7%,-1%,7,?,5,48%
COc1cc([N+](=O)[O-])cc(/C=N/NC(=O)Cn2nccc2C)c1O,-33%[11.4 µM],45µM*,-94*,4%,-88*,-11%
Cn1c(=O)c2[nH]c(N/N=C(/C#N)C(N)=O)nc2n(C)c1=O,-19%,?,-11,14µM*,-10,-3%
CC1(C)CC(N2CCCC2)=CC(=[N+]2CCCCCC2)C1,?,?,2,?,9,4%
COc1cccc(CNc2nc3ccccc3c3nc(-c4cccc(C)c4)nn23)c1,1%,8%,.,14%[59 µM],.,51%
Cc1c(CCC(=O)NCCc2ccccc2)c(=O)oc2c(C)c(O)ccc12,-5%,-1%,.,-2%[59 µM],.,53%
Cc1ccc(C)c(/C(O)=C2/C(=O)C(=O)N(CCN3CCOCC3)C2c2ccco2)c1 (stereo not drawn),79µM*,22µM*,9,?,-6,?
CCC(Sc1nc2ccccc2c2nc(-c3ccccc3)nn12)C(=O)Nc1cccc(OC)c1 (stereo not drawn),1%,4%,.,-2%[59 µM],.,45%
SMILES,JMJD2A Tudor,BAZ2B block,CtBP-E1A inh,G9a inh,Six1-Eya2 blk,HP1b chromo inh
COc1ccc2cc1Oc1ccc(cc1)CC1c3c(cc(OC)c4c3Oc3cc5c(cc3O4)CCNC5C2)CCN1C (stereo not drawn),11µM*,6.3µM*,-11,?,?,?
COc1ccc(Cl)cc1Nc1ncnc2c1nc1n2CCCC1,-7%,3%,.,-3%[59 µM],.,14%
CCCOC(=O)CSC1=C(C#N)C(c2ccccc2OCC)C(C#N)C(=O)N1 (stereo not drawn),-31%,50µM*,3,?,0,?
O=C(O)CNc1nc(-c2ccccc2)c2cc([N+](=O)[O-])ccc2n1,-22%,79µM*,-20,7.9µM*,-17,20%
COc1ccccc1-c1nnc2n1N=C(c1c(OC)cccc1OC)CS2,-23%,.,.,.,.,.
CN1C(=O)N(C)c2ccc(Br)c3cccc1c23,45µM*,7%,.,22%,-5,29%
CCC(Oc1ccccc1)C(=O)Nc1ccccc1OCc1cc(=O)n2ccccc2n1 (stereo not drawn),3%,11%,.,-26%[59 µM],.,24%[57 µM]
Oc1c(I)cc(Cl)c2cccnc12,79µM*,40µM*,-95*,35µM*,-95*,4%
COc1cc(OC)cc(C(=O)NC(C(=O)Nc2ccc(N3CCOCC3)cc2)C(C)C)c1 (stereo not drawn),-14%,-3%,-5,50µM*,-1,13%
Cc1c(NC(=O)c2cc(-c3ccc(O)cc3)on2)c(=O)n(-c2ccccc2)n1C,-4%[11.4 µM],-1%,1,-6%,23,87%
COCC(C)NCc1cccc(OC)c1OC (stereo not drawn),1.8µM*,?,0,18µM*,0,?
CCN(CC)c1ccc(/C=N/NC(=O)c2cnccn2)cc1,-15%,.,-22,56µM*,-7,34%
NC(=O)c1ccc(Cc2ncc(C(F)(F)F)cc2Cl)s1,-4%,4%,7,-46%[59 µM],-15,47%
Cc1[nH]n(-c2ccccc2)c(=O)c1CCO,4%,2%,-16,.,15,36%
OC(CN1c2ccccc2Sc2ccccc21)Cn1nnc2ccccc21 (stereo not drawn),?,-3%,-5,20µM*,-8,?
Cn1c(CNC(=O)CSc2n[nH]c(-c3ccccc3Cl)n2)nc2ccccc21,-27%,4%,.,28µM*,.,25%[57 µM]
COc1ccc(C2C(=O)N(C3CCCCC3)CC(=O)N2CCC2=CCCCC2)cc1 (stereo not drawn),-11%,4%,.,?,.,6%
COc1cccc(-c2nc(N3CC(C)CC(C)C3)c3ccccc3n2)c1O (stereo not drawn),?,?,0,35µM*,-22,?
COc1nc(-c2ccccc2)ccc1-c1noc(-c2ccco2)n1,50µM*,6%,2,?,6,?
COc1cc(CNc2nc3ccccc3n2C)cc(OC)c1OC,-9%,4%,-2,18%[59 µM],5,10%

# Compound activity as filed in PubChem BioAssay.
